Measured values reported in the supplement of paper PMC11732987, “Enantioselective OTUD7B fragment discovery through chemoproteomics screening and high-throughput optimisation” (Communications Chemistry, 2025).

How the values were obtained:
Assay in all cases: log2 ratio of Biotin-Ahx-Ub-VS probe labelling (fragment/DMSO); higher = less target engagement (more negative = stronger competition), active = hit call of the paper (q ≤ 0.05, log2 ratio ≤ -1)
Conditions in all cases: compound concentration: 200 uM; treatment time: 3 h
USP34 = USP34 (UniProt Q70CQ2)
In short: (§1)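 Using Biotin-Ahx-Ub-VS at 0.5 µM final for 1 h, DUBs were labelled in HEK293T lysate (495 µg per sample) that had first been treated in triplicate with fragment at 200 µM or vehicle for 3 h. NeutrAvidin enrichment, LysC and trypsin digestion and diaPASEF LC-MS/MS followed. Spectronaut label-free quantities were global-median-normalised. Values are average log2 fragment/vehicle ratios by unpaired t-test, using proteins with ≥2 unique peptides.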

USP36 = target: T1, USP36 (UniProt Q9P275)
T1 sequence (whole entry): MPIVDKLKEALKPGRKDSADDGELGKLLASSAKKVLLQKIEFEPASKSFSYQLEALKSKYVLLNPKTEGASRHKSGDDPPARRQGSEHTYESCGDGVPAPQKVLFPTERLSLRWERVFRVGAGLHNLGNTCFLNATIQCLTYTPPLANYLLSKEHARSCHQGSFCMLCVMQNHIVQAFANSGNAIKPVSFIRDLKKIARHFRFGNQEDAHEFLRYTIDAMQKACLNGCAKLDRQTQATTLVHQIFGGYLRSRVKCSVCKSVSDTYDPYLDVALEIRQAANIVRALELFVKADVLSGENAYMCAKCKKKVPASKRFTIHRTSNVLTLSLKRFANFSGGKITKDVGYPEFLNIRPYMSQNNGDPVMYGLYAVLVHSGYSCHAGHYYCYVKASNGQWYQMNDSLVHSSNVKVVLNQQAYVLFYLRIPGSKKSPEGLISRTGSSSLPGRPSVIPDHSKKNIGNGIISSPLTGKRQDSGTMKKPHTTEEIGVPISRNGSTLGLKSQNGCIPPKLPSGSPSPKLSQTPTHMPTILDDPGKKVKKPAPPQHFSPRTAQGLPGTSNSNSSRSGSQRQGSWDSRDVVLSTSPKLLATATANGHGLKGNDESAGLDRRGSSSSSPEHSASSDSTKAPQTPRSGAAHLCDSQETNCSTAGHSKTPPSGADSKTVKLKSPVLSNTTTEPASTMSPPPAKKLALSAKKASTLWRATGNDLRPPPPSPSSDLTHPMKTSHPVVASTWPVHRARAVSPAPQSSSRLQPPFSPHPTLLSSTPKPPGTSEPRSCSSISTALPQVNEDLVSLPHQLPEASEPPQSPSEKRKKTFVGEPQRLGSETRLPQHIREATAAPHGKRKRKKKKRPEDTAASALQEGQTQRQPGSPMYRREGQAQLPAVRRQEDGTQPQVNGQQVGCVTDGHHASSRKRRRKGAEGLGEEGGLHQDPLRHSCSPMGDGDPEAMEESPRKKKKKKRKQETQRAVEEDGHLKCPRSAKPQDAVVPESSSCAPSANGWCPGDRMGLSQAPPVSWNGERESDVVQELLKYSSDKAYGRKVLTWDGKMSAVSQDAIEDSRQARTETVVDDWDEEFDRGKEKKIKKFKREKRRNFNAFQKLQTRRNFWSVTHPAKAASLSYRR
In short: as §1

USP38 = target: T2, USP38 (UniProt Q8NB14)
T2 sequence (whole entry): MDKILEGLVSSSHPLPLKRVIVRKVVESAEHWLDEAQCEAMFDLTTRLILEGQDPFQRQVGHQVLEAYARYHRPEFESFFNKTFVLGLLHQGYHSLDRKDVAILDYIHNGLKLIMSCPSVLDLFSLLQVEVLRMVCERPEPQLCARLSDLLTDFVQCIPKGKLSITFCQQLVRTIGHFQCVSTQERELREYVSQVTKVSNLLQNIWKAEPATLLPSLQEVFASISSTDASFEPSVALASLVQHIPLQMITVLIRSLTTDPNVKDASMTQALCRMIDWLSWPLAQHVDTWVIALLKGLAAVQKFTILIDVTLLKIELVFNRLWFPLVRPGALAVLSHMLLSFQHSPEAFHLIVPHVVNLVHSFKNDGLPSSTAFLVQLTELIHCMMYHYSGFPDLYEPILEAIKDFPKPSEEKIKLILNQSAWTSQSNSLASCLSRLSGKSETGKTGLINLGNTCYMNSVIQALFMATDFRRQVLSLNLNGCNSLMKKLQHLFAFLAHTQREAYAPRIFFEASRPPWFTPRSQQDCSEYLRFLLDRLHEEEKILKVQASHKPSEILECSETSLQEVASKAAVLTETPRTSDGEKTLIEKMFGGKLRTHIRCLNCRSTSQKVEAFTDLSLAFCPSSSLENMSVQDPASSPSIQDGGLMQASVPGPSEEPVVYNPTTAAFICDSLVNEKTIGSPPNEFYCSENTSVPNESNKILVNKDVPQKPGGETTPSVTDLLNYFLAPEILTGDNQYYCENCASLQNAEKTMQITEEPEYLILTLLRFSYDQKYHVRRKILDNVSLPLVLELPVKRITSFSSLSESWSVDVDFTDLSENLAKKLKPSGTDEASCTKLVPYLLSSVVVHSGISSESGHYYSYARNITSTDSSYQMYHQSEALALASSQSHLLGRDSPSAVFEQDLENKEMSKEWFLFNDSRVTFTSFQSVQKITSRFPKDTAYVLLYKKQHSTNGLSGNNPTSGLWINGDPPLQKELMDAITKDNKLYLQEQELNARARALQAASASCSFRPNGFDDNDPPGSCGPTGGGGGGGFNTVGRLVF
In short: as §1

USP39 = target: T3, USP39 (UniProt Q53GS9)
T3 sequence (whole entry): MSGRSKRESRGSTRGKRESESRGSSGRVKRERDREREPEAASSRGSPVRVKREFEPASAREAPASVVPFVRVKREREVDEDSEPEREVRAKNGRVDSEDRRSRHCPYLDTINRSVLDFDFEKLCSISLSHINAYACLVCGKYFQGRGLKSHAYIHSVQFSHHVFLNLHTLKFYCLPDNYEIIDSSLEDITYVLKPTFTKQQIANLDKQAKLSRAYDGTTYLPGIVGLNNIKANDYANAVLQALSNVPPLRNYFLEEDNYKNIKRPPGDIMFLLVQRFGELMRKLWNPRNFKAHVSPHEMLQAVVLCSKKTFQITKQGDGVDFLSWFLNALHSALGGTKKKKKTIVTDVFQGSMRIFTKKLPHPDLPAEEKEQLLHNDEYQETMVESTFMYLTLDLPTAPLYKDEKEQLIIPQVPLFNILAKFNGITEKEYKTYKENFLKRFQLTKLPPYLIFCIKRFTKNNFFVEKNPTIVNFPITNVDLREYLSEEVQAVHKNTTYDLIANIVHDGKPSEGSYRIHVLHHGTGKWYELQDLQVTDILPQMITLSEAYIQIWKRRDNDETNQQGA
In short: as §1

USP4 = target: T4, USP4 (UniProt Q13107)
T4 sequence (whole entry): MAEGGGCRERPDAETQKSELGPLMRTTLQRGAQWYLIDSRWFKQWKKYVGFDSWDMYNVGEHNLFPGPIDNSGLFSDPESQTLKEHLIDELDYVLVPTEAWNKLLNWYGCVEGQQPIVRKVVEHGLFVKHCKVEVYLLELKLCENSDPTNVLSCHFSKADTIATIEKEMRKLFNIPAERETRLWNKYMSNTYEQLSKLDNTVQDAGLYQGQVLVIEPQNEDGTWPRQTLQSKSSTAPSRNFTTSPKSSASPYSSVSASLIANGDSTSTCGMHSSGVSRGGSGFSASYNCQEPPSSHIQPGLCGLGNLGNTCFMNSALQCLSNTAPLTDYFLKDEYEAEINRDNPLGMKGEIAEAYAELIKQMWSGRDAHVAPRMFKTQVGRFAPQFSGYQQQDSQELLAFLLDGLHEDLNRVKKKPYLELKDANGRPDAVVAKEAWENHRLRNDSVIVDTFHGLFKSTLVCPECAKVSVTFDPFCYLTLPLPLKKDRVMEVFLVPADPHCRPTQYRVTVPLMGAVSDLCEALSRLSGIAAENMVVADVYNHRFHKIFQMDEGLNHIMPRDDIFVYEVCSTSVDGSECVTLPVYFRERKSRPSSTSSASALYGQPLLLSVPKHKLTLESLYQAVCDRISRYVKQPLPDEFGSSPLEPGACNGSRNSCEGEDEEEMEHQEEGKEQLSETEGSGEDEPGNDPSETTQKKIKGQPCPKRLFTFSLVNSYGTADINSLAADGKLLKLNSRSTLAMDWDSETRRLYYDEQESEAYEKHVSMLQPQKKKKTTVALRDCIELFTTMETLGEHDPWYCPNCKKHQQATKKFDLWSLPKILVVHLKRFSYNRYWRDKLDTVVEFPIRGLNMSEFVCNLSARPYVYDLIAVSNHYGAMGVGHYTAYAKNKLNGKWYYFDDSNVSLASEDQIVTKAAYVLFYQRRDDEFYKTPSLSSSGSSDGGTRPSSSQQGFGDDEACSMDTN
In short: as §1

Measured: log2 ratio of Biotin-Ahx-Ub-VS probe labelling

USP34, sequence (Q70CQ2 whole entry, the tested form may be a part): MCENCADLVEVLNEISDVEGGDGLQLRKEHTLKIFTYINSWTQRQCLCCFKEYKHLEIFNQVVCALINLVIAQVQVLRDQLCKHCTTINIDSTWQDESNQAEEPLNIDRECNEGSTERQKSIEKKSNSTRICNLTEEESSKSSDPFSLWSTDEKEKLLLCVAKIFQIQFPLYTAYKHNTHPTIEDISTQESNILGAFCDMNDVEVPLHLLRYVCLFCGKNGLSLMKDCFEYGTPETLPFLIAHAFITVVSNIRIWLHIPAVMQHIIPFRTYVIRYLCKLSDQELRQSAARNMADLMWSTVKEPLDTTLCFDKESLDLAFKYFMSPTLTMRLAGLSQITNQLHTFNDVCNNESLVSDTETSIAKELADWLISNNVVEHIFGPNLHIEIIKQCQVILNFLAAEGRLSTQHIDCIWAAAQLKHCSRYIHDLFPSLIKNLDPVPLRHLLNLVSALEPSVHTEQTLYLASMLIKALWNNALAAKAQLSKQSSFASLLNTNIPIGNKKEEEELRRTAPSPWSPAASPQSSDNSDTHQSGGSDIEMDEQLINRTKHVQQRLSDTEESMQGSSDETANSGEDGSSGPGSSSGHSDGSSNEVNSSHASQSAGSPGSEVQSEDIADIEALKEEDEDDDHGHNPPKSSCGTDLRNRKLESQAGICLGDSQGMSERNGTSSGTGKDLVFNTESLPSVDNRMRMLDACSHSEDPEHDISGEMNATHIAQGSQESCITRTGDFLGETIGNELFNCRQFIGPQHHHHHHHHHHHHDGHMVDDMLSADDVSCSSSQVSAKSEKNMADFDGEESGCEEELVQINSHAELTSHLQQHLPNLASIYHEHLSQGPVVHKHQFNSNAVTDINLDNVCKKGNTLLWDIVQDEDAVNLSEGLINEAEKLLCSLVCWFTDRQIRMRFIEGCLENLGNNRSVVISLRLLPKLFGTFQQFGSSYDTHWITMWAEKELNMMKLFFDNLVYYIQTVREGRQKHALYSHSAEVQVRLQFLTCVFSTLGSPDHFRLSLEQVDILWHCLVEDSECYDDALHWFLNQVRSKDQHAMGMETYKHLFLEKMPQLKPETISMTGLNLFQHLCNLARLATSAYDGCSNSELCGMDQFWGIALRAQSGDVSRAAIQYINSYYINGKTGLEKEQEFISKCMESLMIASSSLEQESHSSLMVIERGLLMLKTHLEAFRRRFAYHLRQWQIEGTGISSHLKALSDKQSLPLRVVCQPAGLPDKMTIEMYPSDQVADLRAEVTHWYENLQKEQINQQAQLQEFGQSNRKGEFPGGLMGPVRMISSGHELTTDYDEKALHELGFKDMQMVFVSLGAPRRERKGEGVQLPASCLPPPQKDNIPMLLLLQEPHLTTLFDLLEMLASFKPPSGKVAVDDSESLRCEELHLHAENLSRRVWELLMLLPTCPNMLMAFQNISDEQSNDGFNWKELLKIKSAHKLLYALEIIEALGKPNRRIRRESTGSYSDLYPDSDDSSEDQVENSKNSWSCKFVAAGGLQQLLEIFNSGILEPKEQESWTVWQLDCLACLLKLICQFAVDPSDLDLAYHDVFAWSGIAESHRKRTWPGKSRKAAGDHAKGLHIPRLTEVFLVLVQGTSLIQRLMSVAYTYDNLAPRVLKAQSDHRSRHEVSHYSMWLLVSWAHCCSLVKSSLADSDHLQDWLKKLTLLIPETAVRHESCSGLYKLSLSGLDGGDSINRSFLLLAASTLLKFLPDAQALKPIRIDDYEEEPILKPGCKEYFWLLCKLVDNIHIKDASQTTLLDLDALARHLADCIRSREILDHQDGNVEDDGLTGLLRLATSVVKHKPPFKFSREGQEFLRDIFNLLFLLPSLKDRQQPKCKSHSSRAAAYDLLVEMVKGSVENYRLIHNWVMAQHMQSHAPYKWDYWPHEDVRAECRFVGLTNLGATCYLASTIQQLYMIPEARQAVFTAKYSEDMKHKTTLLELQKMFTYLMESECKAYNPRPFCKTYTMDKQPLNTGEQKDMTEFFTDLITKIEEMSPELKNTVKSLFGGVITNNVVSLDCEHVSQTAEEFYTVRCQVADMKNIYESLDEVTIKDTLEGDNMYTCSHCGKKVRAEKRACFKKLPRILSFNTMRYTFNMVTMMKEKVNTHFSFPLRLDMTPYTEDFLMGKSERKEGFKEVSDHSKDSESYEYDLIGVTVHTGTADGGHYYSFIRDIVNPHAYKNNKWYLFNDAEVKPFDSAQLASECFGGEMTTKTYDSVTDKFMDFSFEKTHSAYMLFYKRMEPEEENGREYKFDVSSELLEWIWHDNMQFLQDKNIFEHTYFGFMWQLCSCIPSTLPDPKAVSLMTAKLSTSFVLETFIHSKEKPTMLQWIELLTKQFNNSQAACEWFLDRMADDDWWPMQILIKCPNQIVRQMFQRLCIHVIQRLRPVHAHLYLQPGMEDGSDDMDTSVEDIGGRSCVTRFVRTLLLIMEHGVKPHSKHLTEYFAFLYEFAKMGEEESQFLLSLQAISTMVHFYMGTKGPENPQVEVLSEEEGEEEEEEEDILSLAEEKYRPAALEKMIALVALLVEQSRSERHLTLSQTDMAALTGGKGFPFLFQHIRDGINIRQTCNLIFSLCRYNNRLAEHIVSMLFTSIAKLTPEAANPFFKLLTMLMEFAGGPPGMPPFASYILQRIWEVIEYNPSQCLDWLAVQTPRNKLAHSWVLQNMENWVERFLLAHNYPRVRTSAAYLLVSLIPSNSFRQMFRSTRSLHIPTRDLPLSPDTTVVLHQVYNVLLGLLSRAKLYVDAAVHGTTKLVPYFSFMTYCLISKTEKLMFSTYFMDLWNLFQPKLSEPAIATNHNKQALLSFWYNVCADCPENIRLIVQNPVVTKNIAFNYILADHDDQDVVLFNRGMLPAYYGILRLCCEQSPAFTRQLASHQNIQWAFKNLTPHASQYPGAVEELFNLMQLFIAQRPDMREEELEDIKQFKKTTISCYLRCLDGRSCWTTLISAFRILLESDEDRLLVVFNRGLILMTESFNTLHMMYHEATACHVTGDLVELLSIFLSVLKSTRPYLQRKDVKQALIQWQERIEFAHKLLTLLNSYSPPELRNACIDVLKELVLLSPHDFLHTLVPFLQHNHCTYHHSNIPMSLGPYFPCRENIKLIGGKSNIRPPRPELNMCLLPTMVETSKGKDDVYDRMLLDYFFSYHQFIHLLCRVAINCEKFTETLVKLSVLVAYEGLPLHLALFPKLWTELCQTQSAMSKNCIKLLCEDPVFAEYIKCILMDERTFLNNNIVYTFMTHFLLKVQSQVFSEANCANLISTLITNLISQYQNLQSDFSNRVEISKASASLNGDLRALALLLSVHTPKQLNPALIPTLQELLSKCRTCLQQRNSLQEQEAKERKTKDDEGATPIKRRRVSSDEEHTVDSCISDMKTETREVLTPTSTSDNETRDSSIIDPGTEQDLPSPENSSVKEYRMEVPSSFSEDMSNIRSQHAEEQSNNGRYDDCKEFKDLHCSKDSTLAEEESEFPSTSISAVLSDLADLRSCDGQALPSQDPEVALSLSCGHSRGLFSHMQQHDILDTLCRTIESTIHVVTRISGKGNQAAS

Cc1ncc2c(n1)CCN(C(=O)CCl)C2
inactive: USP34 -0.14 | USP36 -0.0392 | USP38 -0.067 | USP39 0.0209 | USP4 -0.35
